Experimental findings from PubChem BioAssay (EPA / NIEHS) are described below.

For orientation: AC50 means the concentration at which the activity in the assay is half-maximal.

Inconclusive results are not listed. Calls of active or inactive are those of the source. How the source made its calls, unless noted: active means hit-call score of the fitted dose curve at least 0.9, where 1 is the maximum; inactive means score below 0.9.

Experiment [1] concerns the target Myc proto-oncogene protein (Homo sapiens) (UniProt P01106). In words: ATG_Myc_CIS: Attagene CIS-FACTORIAL HepG2 Assay for human Myelocytomatosis (Myc) Proto-Oncogene Transcription Factor (AID 2282990). The note with it: HepG2, Attagene cis-reporter transcription factor activity; actives raise or lower the signal. A digest of the protocol: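 HepG2, transient MRTU transfection (cis promoters, endogenous TFs); 24 h dosing; TriZol RNA → oligo(dT) RT → PCR → 6-FAM primer extension → HpaI cut → CE. Bidirectional fit vs DMSO.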

A short description of experiment [2]: ATG_NF_kB_CIS: Attagene CIS-FACTORIAL HepG2 Assay for human Nuclear Factor Kappa B (NF-kB) (AID 2282991). The settings on record: HepG2 Attagene cis-factorial NF-kB reporter mRNA; actives raise or lower the signal. An outline of the steps: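 Fluorescence of labelled RT-PCR products separated by capillary electrophoresis gives reporter mRNA levels from transfected HepG2 cells exposed 24 h; values are fitted in both directions relative to DMSO.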

The nature of experiment [3]: ATG_NRF2_ARE_CIS: Attagene CIS-FACTORIAL HepG2 Assay for human Nuclear Factor Erythroid 2 Related Factor 2 (NFR2) response to Antioxidant Response Elements (ARE) (AID 2282992). The settings on record: HepG2 Attagene ARE/NRF2 reporter, transcription factor activity; actives raise or lower the signal. An outline of the steps:
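Multiplexed reporter mRNA profiling in HepG2 after a 24 h chemical exposure. Curves fitted in both directions relative to DMSO negative control.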

Experiment [4] is described as follows: ATG_Oct_MLP_CIS: Attagene CIS-FACTORIAL HepG2 Assay for human Octamer-Binding Transcription Factor (Oct) (AID 2282993). The settings on record: HepG2 Attagene cis-factorial Oct reporter, mRNA; actives raise or lower the signal. A digest of the protocol:
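Cells of the HepG2 line express promoter-controlled reporter sequences whose mRNA levels, after 24 h treatment, are measured by RT-PCR and capillary electrophoresis. Increases and decreases are scored relative to DMSO.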

Experiment [5] has as its target Cellular tumor antigen p53 (Homo sapiens) (UniProt P04637). Description: ATG_p53_CIS: Attagene CIS-FACTORIAL HepG2 Assay for human p53 Transcription Factor (AID 2282994). The note with it: HepG2 p53 cis-element reporter, Attagene mRNA; actives raise or lower the signal. A digest of the protocol:
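Multiplexed reporter mRNA assay in human HepG2 liver cells; cis-regulated units report endogenous factor activity. Values come from bidirectional curve fitting against DMSO negative control after 24 h treatment.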

Experiment [6] in a line: BSK_3C_TissueFactor: BioMAP Diversity Plus: 3C Assay for Tissue Factor Biomarker Activity (AID 2282997). The note with it: BioMAP 3C HUVEC, tissue factor biomarker readout; actives raise or lower the signal. A digest of the protocol:
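ELISA read-out of Tissue Factor levels on human umbilical vein endothelium collected 24 h after chemical dosing. Gain or loss of signal was fitted relative to DMSO.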

Experiment [7] is described as follows: BSK_3C_uPAR: BioMAP Diversity Plus: 3C Assay for Urokinase-type plasminogen activator receptor (uPAR) Biomarker Activity (AID 2282998). The settings on record: BioMAP 3C HUVEC, uPAR biomarker ELISA; actives raise or lower the signal. A digest of the protocol: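 Endothelial primary cells of human umbilical vein origin received test chemical; 24 h later uPAR was assayed by ELISA. Fitting was bidirectional, DMSO as negative control.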
(In general: An ELISA detects its analyte on a solid surface through an enzyme-linked reagent.)

Experiment [8] is described as follows: BSK_3C_VCAM1: BioMAP Diversity Plus: 3C Assay for Vascular cell adhesion molecule 1 (VCAM1) Biomarker Activity (AID 2282999). The note with it: BioMAP 3C HUVEC, VCAM1 ELISA, cytokine-stimulated; actives raise or lower the signal. An outline of the steps:
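Endothelial cells from human umbilical vein are treated with test chemical. At 24 h, VCAM-1 is measured by ELISA, and responses in either direction are fitted relative to DMSO.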

Experiment [9] in a line: BSK_4H_Eotaxin3: BioMAP Diversity Plus: 4H Assay for Eotaxin 3 Biomarker Activity (AID 2283000).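 On outcome: CCL26 protein level quantified by ELISA in parallel with SRB cytotoxicity check.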 The note with it: primary human endothelial cells (HUVEC); actives raise or lower the signal. A digest of the protocol: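 Chemicals were added to human umbilical vein endothelium cultures, and Eotaxin-3 was quantified by ELISA at 24 h. Values were derived by bidirectional fitting with DMSO serving as negative control and activity baseline.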

Read-out in experiment [10]: Intercellular Adhesion Molecule 1 (ICAM1), ICAM1 (gene 3383)
In words: BSK_3C_ICAM1: BioMAP Diversity Plus: 3C Assay for Intercellular Adhesion Molecule 1 (ICAM1) Biomarker Activity (AID 2283003). The note with it: primary human endothelial cells (HUVEC); actives raise or lower the signal. An outline of the steps:
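Primary human umbilical vein endothelial cells in the BioMAP 3C system were exposed to chemicals for 24 h, then ICAM-1 was quantified by ELISA. Activity was fitted bidirectionally against the DMSO negative control baseline.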

Experiment [11] concerns the target Retinoic acid receptor alpha (Homo sapiens) (UniProt P10276). In words: ATG_RARa_TRANS: Attagene TRANS-FACTORIAL HepG2 Assay for human Retinoic Acid Receptor alpha (RARa) (AID 2283005; active means hit-call score of the fitted dose curve at least 0.9, where 1 is the maximum). An outline of the steps: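 Reporter transcripts, measured by RT-PCR with fluorescent labeling and capillary electrophoresis after 24 h dosing, reflect activity of an exogenous human RARa–GAL4 fusion in transiently transfected HepG2. Fitted for increase relative to DMSO.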

Experiment [12] in a line: BSK_3C_Proliferation: Cell Proliferation Assessment in the BioMAP Diversity Plus: 3C Assay (AID 2283006).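 On AC50: potency may reflect either rise or fall in cell number versus DMSO.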 The note with it: primary human endothelial cells (HUVEC). An outline of the steps: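 Human umbilical vein endothelial cells were grown sub-confluent and exposed to chemical for 48 h, then fixed with 10% TCA and stained with 0.1% sulforhodamine B; absorbance at 560 nm gave relative cell number, fitted bidirectionally against DMSO baseline.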

Experiment [13] deals with Peroxisome proliferator-activated receptor gamma (Homo sapiens) (UniProt P37231). Description: ATG_PPARg_TRANS: Attagene TRANS-FACTORIAL HepG2 Assay for human Peroxisome Proliferator-activated Receptor-gamma (PPARg) (AID 2283007; active means hit-call score of the fitted dose curve at least 0.9, where 1 is the maximum). An outline of the steps: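 Twenty-four hours after chemical dosing of transiently transfected HepG2 cells, isolated RNA was converted to cDNA, reporter sequences amplified and 6-FAM-labelled, then HpaI-digested and analysed by capillary electrophoresis. Signal increase against DMSO was fitted.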
Peroxisome proliferator-activated receptor gamma (Homo sapiens), sequence (P37231 whole entry, looked up): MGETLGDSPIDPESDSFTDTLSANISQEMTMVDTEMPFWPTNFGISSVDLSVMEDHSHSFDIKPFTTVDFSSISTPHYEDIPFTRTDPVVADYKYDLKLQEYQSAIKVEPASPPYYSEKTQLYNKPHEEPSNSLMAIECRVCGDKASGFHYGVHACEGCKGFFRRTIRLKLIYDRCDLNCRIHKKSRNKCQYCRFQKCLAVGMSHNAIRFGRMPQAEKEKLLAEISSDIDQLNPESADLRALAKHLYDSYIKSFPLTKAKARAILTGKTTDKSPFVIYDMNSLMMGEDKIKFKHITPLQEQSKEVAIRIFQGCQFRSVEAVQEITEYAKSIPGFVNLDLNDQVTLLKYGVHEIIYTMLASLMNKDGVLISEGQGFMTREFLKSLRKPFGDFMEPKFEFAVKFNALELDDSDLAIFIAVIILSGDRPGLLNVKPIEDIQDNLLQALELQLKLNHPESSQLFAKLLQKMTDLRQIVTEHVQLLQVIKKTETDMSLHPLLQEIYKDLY

Experiment [14] addresses Nuclear receptor subfamily 1 group I member 2 (Homo sapiens) (UniProt O75469). Description: ATG_PXR_TRANS: Attagene TRANS-FACTORIAL HepG2 Assay for human Pregnane X Receptor (PXR) (AID 2283008; active means hit-call score of the fitted dose curve at least 0.9, where 1 is the maximum). An outline of the steps:
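Measures mRNA induction of a GAL4-UAS-driven reporter in human HepG2 cells transiently expressing PXR fused to Gal4, following 24 h treatment. DMSO served as negative control and baseline.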

Experiment [15] has as its target human Retinoic Acid Receptor gamma (RARg), RARG (gene 5916) (UniProt P13631). Description: ATG_RARg_TRANS: Attagene TRANS-FACTORIAL HepG2 Assay for human Retinoic Acid Receptor gamma (RARg) (AID 2283009; active means hit-call score of the fitted dose curve at least 0.9, where 1 is the maximum). An outline of the steps:
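HepG2 cells transiently transfected with multiplexed reporter units expressing chimeric RARg-GAL4 and GAL4-UAS-driven reporters; 24 h compound exposure. Reporter mRNA quantified by RT-PCR with fluorescent labelling and capillary electrophoresis; gain-of-signal fitted relative to DMSO baseline.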

Experiment [16] has as its target Retinoic acid receptor RXR-alpha (Homo sapiens) (UniProt P19793). In words: ATG_RXRa_TRANS: Attagene TRANS-FACTORIAL HepG2 Assay for human Retinoid X Receptor alpha (RXRa) (AID 2283012; active means hit-call score of the fitted dose curve at least 0.9, where 1 is the maximum). An outline of the steps: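 HepG2 cells transiently transfected with multiplexed GAL4-UAS reporter units and chimeric NR-GAL4 fusions, dosed 24 h. Reporter mRNA measured by RT-PCR, FAM labelling, HpaI digestion and capillary electrophoresis; gain-of-signal fitted relative to DMSO baseline.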

The target in experiment [17] is human Peroxisome Proliferator-activated Receptor alpha (PPARa), PPARA (gene 5465) (UniProt Q07869). In words: ATG_PPARa_TRANS: Attagene TRANS-FACTORIAL HepG2 Assay for human Peroxisome Proliferator-activated Receptor alpha (PPARa) (AID 2283001; active means hit-call score of the fitted dose curve at least 0.9, where 1 is the maximum). A digest of the protocol:
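Reporter transcripts from GAL4-UAS units in transfected HepG2 were quantified 24 h after dosing. Detection used reverse transcription, PCR, fluorescent primer extension and capillary electrophoresis, with DMSO as baseline.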

The target of experiment [18] is human Peroxisome Proliferator-activated Receptor delta (PPARd), PPARD (gene 5467) (UniProt Q03181). In words: ATG_PPARd_TRANS: Attagene TRANS-FACTORIAL HepG2 Assay for human Peroxisome Proliferator-activated Receptor delta (PPARd) (AID 2283002; active means hit-call score of the fitted dose curve at least 0.9, where 1 is the maximum). An outline of the steps: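 Transient HepG2 transfection (multiple GAL4-UAS RTUs, chimeric receptor-Gal4); 24 h dosing; total RNA → oligo(dT) RT → PCR → 6-FAM primer extension → HpaI cut → CE. Positive direction vs DMSO.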
human Peroxisome Proliferator-activated Receptor delta (PPARd), PPARD (gene 5467), sequence (Q03181 whole entry, looked up, the tested form may be a part): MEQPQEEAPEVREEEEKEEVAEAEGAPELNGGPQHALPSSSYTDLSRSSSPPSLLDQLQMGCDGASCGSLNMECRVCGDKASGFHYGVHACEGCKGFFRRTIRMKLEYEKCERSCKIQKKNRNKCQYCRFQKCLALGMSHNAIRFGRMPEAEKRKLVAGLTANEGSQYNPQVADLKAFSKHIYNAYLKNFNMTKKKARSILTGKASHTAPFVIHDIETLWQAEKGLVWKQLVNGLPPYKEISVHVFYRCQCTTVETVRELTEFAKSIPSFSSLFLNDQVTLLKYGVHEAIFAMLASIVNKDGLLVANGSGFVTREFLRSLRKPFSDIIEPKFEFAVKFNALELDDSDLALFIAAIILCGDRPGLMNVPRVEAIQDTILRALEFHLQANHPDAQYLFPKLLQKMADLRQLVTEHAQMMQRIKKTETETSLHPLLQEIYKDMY

The target in experiment [19] is human RAR-related Orphan Receptor gamma (RORg), RORC (gene 6097) (UniProt P51449). In words: ATG_RORg_TRANS: Attagene TRANS-FACTORIAL HepG2 Assay for human RAR-related Orphan Receptor gamma (RORg) (AID 2283011; active means hit-call score of the fitted dose curve at least 0.9, where 1 is the maximum). A digest of the protocol: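 First, HepG2 liver cells were transfected with GAL4-UAS-driven reporter constructs and the RORg-Gal4 fusion. Next, they were treated with chemical for 24 h. Finally, reporter mRNA was quantified by RT-PCR and capillary electrophoresis, with upward activity fitted against DMSO.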
human RAR-related Orphan Receptor gamma (RORg), RORC (gene 6097), sequence (P51449 whole entry, looked up, the tested form may be a part): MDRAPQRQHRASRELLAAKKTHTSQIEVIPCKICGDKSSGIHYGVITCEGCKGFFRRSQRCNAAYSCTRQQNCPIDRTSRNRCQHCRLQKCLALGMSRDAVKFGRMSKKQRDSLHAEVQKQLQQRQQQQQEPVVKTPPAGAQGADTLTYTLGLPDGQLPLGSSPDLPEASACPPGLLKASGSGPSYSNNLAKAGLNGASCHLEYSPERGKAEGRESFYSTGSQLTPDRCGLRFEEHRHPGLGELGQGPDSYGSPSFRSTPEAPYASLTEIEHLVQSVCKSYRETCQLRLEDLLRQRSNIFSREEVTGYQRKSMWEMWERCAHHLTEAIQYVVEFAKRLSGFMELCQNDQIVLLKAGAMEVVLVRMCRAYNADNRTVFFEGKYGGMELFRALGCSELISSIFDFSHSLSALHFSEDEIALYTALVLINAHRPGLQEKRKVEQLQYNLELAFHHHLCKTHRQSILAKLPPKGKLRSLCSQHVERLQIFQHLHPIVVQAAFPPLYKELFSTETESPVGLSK

Myc proto-oncogene protein (Homo sapiens), sequence (P01106 whole entry, looked up): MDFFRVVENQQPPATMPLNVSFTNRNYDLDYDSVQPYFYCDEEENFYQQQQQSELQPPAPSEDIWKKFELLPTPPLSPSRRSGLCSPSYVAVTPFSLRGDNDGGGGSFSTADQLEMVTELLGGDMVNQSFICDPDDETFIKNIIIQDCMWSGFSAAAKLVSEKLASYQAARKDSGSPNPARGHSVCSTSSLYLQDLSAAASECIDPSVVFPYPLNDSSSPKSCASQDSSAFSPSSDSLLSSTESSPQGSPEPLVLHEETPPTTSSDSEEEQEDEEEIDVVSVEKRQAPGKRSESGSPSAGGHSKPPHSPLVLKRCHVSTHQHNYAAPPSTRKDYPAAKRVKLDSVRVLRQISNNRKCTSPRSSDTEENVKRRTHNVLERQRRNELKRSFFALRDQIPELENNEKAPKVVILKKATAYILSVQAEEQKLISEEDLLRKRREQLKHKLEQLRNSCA
Cellular tumor antigen p53 (Homo sapiens), sequence (P04637 whole entry, looked up): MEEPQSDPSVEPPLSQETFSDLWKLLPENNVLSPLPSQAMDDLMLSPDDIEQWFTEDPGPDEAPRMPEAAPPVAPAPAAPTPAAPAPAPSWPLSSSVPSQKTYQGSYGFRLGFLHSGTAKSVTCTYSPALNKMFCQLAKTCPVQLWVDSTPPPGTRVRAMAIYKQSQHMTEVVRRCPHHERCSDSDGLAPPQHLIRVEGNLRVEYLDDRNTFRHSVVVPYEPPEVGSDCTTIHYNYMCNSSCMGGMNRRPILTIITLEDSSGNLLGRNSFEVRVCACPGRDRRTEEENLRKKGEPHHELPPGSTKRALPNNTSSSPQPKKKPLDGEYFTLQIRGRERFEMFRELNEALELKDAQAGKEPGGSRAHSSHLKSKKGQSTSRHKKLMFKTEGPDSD
human Peroxisome Proliferator-activated Receptor alpha (PPARa), PPARA (gene 5465), sequence (Q07869 whole entry, looked up, the tested form may be a part): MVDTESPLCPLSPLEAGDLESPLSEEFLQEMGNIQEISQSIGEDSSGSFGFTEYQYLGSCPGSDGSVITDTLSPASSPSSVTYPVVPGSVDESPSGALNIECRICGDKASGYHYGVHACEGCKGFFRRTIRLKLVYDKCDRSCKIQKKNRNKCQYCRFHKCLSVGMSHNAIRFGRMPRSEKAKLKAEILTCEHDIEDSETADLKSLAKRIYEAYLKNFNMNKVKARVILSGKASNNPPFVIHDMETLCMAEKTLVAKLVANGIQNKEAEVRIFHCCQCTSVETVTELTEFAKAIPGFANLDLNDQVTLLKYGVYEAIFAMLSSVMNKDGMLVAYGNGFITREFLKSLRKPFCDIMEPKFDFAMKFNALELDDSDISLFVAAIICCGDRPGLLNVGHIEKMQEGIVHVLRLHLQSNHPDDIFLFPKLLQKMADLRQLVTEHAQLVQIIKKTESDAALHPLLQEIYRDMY
Nuclear receptor subfamily 1 group I member 2 (Homo sapiens), sequence (O75469 whole entry, looked up, the tested form may be a part): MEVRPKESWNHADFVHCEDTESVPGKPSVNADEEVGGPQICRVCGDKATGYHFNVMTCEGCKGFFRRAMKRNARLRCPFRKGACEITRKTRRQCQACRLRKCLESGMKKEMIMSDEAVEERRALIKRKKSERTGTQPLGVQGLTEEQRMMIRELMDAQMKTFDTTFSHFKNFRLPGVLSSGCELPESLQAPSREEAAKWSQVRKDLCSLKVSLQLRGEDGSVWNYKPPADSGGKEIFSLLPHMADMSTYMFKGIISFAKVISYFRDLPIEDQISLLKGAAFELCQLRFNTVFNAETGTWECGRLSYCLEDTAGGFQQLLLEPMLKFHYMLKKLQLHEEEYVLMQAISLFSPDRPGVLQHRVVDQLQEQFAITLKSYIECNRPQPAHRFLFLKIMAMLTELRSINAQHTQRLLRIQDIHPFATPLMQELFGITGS
Retinoic acid receptor alpha (Homo sapiens), sequence (P10276 whole entry, looked up, the tested form may be a part): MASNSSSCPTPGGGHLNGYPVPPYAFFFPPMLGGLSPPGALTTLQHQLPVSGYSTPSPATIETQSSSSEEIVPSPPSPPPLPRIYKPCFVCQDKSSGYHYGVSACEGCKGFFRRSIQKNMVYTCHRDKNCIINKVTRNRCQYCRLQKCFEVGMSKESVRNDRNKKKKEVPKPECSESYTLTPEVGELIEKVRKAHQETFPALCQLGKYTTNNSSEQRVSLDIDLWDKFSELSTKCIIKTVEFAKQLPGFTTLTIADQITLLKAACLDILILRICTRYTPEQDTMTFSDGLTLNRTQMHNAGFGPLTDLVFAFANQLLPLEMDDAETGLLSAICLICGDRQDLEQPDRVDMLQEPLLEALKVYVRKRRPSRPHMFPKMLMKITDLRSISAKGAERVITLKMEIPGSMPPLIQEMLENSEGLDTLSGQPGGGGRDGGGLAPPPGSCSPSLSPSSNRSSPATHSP
Retinoic acid receptor RXR-alpha (Homo sapiens), sequence (P19793 whole entry, looked up, the tested form may be a part): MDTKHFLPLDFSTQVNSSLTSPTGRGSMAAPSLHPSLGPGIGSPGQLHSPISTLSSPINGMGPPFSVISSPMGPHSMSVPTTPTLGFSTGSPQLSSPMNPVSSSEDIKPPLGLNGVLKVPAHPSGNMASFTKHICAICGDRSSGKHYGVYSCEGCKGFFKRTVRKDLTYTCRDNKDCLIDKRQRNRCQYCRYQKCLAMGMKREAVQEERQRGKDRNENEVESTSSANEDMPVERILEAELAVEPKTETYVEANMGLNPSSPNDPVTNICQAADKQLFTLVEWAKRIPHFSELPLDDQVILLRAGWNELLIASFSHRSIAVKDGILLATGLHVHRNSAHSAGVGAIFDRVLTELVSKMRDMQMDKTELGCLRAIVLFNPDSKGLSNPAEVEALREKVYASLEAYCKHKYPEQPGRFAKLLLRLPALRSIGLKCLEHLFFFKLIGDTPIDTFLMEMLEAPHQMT
human Retinoic Acid Receptor gamma (RARg), RARG (gene 5916), sequence (P13631 whole entry, looked up, the tested form may be a part): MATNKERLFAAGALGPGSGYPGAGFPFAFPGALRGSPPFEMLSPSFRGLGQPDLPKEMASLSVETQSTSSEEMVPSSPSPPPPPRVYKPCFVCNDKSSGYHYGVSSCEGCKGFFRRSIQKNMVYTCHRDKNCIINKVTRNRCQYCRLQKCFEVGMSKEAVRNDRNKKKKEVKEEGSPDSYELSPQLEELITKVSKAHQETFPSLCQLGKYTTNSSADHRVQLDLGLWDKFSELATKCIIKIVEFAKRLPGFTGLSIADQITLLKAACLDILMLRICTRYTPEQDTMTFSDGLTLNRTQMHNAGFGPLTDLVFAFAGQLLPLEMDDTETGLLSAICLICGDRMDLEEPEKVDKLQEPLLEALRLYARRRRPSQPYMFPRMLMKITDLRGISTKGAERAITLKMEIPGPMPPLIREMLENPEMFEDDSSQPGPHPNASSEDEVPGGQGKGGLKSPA

In the case of `CCSC(C)CC1CC(=O)C(C(CC)=NOC/C=C/Cl)=C(O)C1` (configuration not stated), the molecule was called inactive in experiment [1], in experiment [2], in [3], in experiment [4], in [5] and in experiment [6]. Further, the outcome in experiment [7], in [8], in experiment [9], in experiment [10], in [11] and in [12] was inactive. Moreover, the molecule was called inactive in [15] and in experiment [16]. Besides, the values for the AC50 in [13] and in experiment [14] were 35.3 µM (active) and 7.44 µM (active), respectively.
With `CC(=O)[O][Hg][c]1ccccc1`, the molecule was classed as inactive in experiment [1], in [2], in experiment [5], in experiment [17], in experiment [18] and in experiment [11]. Further, the molecule was classed as inactive in experiment [13] and in experiment [14]. In addition, the AC50 in experiment [3] was 2.24 µM (active); in experiment [4], 2.5 µM (active); in experiment [6], 2.59 µM (active); in experiment [7], 1.17 µM (active); in experiment [8], 2.36 µM (active); in experiment [9] it was 1.78 µM (active). The AC50 in experiment [10] was 2.69 µM (active); in experiment [12], 1.18 µM (active).
On to `[O-][Cl+2]([O-])O`, for which the call in experiment [1], in experiment [2], in experiment [3], in experiment [4] and in [5] was inactive.
With `Cc1ccccc1N`, the call in experiment [1], in experiment [2], in experiment [3], in experiment [4], in [5] and in experiment [6] was inactive. Further, the outcome in experiment [7], in [8], in [9], in experiment [17], in [18] and in [10] was inactive. Moreover, the outcome in [12], in experiment [19] and in experiment [16] was inactive.
